In all, about 4,700 compounds went through this assay and about 760 (16%) were called active.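 Rule for the calls: active = inhibition above a cutoff derived from the DMSO control wells (cut at about 28% in these data); inactive = the rest.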 Only a sample is shown.

The inhibition is the relative decrease from the control value, in per cent.

In this assay the target is Microphthalmia-associated transcription factor (Homo sapiens) (UniProt O75030). The assay is described as follows: blockers of human MITF dimerization – biochemical, AlphaScreen, triplicate, confirmation (AID 1259372). To be noted: AlphaScreen MITF homodimerization, biotin/His-MITF beads; at 2.6 µM; active compounds read high.
Sequence of Microphthalmia-associated transcription factor (Homo sapiens) (O75030 whole entry, looked up): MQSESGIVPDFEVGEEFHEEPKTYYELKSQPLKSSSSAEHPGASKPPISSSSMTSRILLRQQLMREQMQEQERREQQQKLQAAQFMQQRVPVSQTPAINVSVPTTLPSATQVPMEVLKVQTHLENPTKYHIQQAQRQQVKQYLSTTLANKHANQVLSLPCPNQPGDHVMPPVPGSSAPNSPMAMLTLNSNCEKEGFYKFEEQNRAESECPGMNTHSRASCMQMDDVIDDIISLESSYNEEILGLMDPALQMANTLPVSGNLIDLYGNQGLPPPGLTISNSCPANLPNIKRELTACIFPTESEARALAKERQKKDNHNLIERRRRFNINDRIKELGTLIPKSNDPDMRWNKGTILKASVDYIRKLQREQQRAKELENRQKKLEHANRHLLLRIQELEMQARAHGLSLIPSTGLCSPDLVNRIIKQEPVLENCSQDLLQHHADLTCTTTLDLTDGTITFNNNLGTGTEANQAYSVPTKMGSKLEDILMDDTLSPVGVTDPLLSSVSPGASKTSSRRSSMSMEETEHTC
Consider `COc1cc(CN2CCN(Cc3ccc(OC)c(OC)c3)CC2)cc(OC)c1`, for which the inhibition was 4.54% (inactive).
In the case of `Cc1ccc(C(C)C)c(OCCN2CCNCC2)c1` it was -8.7% (inactive); in that of `COCc1nc2ccccc2n1CCc1noc(-c2ccco2)n1`, 6.8% (inactive); in that of `CCN(Cc1ccccc1)Cc1ccc([N+](=O)[O-])cc1`, -4.11% (inactive).
In the case of `Cc1cc(OCCN2CCN(C)CC2)ccc1C(C)C` it was -2.72% (inactive); in that of `COc1cc(CN2CCN(Cc3ccc(C)cc3)CC2)c([N+](=O)[O-])cc1OC`, 6.72% (inactive); in that of `C[C@@H](OCc1ccccc1)[C@@H]1NC(=O)[C@H]2CN(C(=O)Nc3cccc(F)c3)CCN2C1=O`, 68.9% (active).
In the case of `OCCOCCN1CCN(Cc2ccc(Cl)cc2)CC1` it was 1.57% (inactive); in that of `CN(C)CC(C)(C)CNCc1nnc(-c2ccccc2)o1`, -4.13% (inactive).
For `O=C(OCCN1CCOCC1)c1c(Cl)nc2sccn12`, the inhibition is 9.99% (inactive).
In the case of `COc1cc(Nc2ncnc3c2nc(N2CCOCC2)n3C(C)C)cc(OC)c1OC` it was -3.35% (inactive); in that of `COC(=O)C(C)CN1CCN(Cc2ccc3c(c2)OCO3)CC1` (stereo not drawn), 1.84% (inactive); in that of `CCOc1cccc(C2C(C(=O)OCCOc3ccccc3)=C(C)NC3=C2C(=O)CCC3)c1` (stereo not drawn), 2.03% (inactive).
In the case of `CCc1ccc(NC(=O)CS(=O)CC(=O)NCCCc2ccccc2)cc1` (stereo not drawn), the inhibition was 44.5% (active).
On to `COc1cccc(C(=O)N2CCN(Cc3cc(OC)c(OC)cc3OC)CC2)c1`, for which the inhibition was 0.86% (inactive).
For the compound `O=C(NN1C(=O)c2ccccc2C1=O)c1cccc(F)c1`, the inhibition was -16% (inactive).
In the case of `COc1ccc2c(c1)CC(C(=O)Nc1ccc(-c3cn[nH]c3)cc1OCc1ccccc1)CO2` (stereo not drawn) it was 56% (active).
In the case of `CCN(CC)CC(=O)Nc1c2c(nc3ccccc13)N(c1cccc(C)c1)CC2` it was -3.54% (inactive); in that of `Fc1ccc(CN2CCN(C3CCCC3)CC2)cc1`, 5.12% (inactive); in that of `C1=CC2CC1CC2CN1CCN(Cc2c[nH]c3ccccc23)CC1` (stereo not drawn), -0.81% (inactive).
With `CC1CCN(S(=O)(=O)c2ccc(Cl)c(C(=O)Nc3ccccc3[N+](=O)[O-])c2)CC1`, the inhibition is 16.1% (inactive).
In the case of `CC(=O)NS(=O)(=O)c1ccc(-c2ccc(C=C(C#N)C#N)o2)cc1`, the inhibition was -19.5% (inactive).
On to `Cn1c(-c2ccc(F)cc2)cnc1NCc1cccnc1`, for which the inhibition was -19.5% (inactive).

The record behind these values is PubChem BioAssay AID1259372 (The Scripps Research Institute Molecular Screening Center, 2018).
